The text below walks through data of paper PMC7862700, “An all-to-all approach to the identification of sequence-specific readers for epigenetic DNA modifications on cytosine”.

Common to all, as to assay: DAPPL (digital affinity profiling via proximity ligation, sequencing); 10 mM Tris-HCl pH 7.5, 50 mM NaCl, 1 mM DTT, 4% glycerol, room temperature, 30 min; GST-TFs on glutathione beads, 16-mer random dsDNA library, 0.1% formaldehyde crosslink after washing; high values mean tight binding
Common to all, as to details: protein: recombinant; tags: N-terminal GST; dsDNA, one strand shown

For one test, the target named is T1, FLI1 (Homo sapiens, UniProt Q01543 1-452).
T1 sequence: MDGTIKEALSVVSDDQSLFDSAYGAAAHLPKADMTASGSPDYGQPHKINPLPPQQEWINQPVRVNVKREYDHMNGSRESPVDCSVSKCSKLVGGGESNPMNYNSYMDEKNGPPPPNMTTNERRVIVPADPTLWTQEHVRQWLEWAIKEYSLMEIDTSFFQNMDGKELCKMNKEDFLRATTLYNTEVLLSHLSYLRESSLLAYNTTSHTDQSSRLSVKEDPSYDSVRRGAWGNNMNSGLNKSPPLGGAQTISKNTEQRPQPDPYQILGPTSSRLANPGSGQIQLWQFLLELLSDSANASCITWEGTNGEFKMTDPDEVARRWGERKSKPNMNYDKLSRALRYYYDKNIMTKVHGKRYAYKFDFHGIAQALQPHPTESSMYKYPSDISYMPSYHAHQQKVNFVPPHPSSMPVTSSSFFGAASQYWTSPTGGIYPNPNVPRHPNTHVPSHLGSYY
In a few lines: (§1)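 Pools were built from human transcription factors expressed in yeast as GST fusions, captured on glutathione beads and DNA-barcoded, along with a tag-only sample. Incubation with 200 nmole of a 16-mer random double-stranded DNA library lasted 30 min at room temperature in Tris/NaCl/DTT/glycerol buffer, and was followed by washing, 0.1% formaldehyde crosslinking, proximity ligation, PCR amplification and Illumina NextSeq500 sequencing. Binding signal is the quotient of each hexamer's read frequency for a factor and its frequency for the tag-only sample.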

In the next test the target is T2, ELK1 (Homo sapiens, UniProt P19419 1-428).
T2 sequence: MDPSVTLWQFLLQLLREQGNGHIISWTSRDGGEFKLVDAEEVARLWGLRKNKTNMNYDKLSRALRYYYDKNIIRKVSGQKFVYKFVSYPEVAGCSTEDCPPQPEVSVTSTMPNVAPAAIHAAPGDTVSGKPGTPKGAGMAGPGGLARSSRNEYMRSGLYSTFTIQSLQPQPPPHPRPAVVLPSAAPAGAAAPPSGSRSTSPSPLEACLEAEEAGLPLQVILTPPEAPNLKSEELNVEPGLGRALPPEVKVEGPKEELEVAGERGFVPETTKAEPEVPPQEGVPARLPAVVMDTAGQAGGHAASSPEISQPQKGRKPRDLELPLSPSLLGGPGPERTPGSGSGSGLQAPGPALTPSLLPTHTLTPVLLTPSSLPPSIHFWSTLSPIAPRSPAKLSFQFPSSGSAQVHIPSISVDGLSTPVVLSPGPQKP
In short, it runs like this: as §1

A further test concerns the target T3, GABPA (Homo sapiens, UniProt Q06546 1-454).
T3 sequence: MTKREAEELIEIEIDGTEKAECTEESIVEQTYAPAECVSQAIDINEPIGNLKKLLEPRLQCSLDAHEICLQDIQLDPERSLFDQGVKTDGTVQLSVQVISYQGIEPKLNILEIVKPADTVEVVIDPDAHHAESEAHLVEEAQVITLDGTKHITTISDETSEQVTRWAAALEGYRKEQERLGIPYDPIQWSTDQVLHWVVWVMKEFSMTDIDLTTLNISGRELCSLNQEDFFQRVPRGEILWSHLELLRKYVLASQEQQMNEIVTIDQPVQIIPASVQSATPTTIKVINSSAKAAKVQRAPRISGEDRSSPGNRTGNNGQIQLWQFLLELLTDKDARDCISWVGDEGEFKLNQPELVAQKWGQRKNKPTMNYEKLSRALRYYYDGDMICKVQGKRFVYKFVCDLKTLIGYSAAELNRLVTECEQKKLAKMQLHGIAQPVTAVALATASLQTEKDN
In a few lines:
as §1

For a further test, the target named is T4, ERG (Homo sapiens, UniProt P11308 1-479).
T4 sequence: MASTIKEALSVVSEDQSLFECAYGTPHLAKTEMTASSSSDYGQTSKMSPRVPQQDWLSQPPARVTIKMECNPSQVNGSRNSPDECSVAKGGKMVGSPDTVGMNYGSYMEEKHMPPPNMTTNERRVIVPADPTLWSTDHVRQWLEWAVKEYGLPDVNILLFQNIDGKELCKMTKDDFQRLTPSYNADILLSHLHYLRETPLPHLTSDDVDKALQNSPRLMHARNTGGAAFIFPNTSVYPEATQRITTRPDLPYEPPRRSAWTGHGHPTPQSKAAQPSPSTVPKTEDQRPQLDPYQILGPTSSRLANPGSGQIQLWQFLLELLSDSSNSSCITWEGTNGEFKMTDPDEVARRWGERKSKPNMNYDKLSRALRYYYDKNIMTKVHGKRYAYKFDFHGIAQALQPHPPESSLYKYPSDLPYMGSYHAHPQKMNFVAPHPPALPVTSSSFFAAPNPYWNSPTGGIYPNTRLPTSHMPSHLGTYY
In short, it runs like this: as §1

In a further test the target is ELF1 (Homo sapiens, UniProt P32519 1-619). In short, it runs like this: as §1
For another test, the target named is T5, EHF (Homo sapiens, UniProt Q9NZC4 1-300).
T5 sequence: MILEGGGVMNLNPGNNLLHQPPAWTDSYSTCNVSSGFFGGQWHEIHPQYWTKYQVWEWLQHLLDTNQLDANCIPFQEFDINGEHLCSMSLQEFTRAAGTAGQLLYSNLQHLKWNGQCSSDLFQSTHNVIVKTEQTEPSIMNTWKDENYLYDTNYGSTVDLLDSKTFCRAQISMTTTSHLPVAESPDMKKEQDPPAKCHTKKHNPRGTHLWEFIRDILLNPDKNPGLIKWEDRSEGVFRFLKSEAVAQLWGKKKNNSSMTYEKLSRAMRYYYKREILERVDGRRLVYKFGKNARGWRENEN
In a few lines:
as §1

For the next test, the target named is SPI1 (Homo sapiens, UniProt P17947 1-270). In a few lines:
as §1

For a further test, the target named is SPIB (Homo sapiens, UniProt Q01892 1-262). In a few lines: as §1
For another test, the target named is T6, ELK3 (Homo sapiens, UniProt P41970 1-407).
T6 sequence: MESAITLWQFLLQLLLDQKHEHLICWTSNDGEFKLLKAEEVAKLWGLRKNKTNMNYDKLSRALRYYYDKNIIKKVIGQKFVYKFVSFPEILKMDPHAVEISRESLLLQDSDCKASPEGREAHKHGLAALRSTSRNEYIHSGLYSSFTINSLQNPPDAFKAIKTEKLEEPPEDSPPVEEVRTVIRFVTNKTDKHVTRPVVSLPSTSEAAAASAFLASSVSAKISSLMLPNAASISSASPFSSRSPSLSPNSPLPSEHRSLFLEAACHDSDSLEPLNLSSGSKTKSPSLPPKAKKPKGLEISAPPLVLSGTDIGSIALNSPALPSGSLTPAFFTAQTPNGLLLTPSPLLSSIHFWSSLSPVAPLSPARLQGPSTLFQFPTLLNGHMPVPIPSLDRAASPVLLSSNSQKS
In short, it runs like this: as §1

The target of a further test is T7, FEV (Homo sapiens, UniProt Q99581 1-238).
T7 sequence: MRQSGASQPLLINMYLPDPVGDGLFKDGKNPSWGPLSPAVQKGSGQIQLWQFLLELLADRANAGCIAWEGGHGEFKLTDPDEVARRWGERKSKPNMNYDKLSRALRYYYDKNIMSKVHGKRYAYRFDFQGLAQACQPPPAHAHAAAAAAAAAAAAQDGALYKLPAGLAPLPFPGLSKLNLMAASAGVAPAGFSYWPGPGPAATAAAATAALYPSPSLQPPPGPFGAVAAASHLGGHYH
In a few lines:
as §1

The target in another test is ETV5 (Homo sapiens, UniProt P41161 1-510). In short, it runs like this:
as §1

For a further test, the target named is ELF4 (Homo sapiens, UniProt Q99607 1-663). In short, it runs like this: as §1
Another test has as its target ETV1 (Homo sapiens, UniProt P50549 1-477). In short, it runs like this: as §1
A further test deals with T8, ERF (Homo sapiens, UniProt P50548 1-548).
T8 sequence: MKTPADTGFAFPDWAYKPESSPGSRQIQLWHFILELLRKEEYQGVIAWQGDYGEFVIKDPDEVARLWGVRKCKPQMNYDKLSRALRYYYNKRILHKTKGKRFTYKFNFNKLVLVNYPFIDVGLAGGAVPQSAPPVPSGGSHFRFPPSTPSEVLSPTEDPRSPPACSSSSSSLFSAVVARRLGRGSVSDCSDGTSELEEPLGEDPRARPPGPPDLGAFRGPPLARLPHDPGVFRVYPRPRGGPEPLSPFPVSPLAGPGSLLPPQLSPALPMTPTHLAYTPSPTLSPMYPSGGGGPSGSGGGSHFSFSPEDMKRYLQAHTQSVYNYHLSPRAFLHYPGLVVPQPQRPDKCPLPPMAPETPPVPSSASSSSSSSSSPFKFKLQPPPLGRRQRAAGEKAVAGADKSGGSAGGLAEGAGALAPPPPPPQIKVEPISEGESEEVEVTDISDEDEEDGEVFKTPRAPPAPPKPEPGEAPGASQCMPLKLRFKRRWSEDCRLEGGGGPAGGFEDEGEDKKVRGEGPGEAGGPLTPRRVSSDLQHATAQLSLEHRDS
In a few lines: as §1

In another test the target is T9, ETV3L (Homo sapiens, UniProt Q6ZN32 1-361).
T9 sequence: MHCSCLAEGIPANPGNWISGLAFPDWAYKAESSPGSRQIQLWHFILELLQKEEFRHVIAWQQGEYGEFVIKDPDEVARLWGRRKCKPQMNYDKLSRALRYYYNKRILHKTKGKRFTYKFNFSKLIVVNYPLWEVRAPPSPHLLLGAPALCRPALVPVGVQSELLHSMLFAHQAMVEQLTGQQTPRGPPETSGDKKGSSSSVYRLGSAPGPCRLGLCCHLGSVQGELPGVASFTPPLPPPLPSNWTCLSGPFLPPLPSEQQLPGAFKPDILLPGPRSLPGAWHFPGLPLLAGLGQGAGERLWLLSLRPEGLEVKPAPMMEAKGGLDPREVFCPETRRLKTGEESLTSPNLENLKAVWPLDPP
In a few lines:
as §1

For a further test, the target named is T10, ETS2 (Homo sapiens, UniProt P15036 1-469).
T10 sequence: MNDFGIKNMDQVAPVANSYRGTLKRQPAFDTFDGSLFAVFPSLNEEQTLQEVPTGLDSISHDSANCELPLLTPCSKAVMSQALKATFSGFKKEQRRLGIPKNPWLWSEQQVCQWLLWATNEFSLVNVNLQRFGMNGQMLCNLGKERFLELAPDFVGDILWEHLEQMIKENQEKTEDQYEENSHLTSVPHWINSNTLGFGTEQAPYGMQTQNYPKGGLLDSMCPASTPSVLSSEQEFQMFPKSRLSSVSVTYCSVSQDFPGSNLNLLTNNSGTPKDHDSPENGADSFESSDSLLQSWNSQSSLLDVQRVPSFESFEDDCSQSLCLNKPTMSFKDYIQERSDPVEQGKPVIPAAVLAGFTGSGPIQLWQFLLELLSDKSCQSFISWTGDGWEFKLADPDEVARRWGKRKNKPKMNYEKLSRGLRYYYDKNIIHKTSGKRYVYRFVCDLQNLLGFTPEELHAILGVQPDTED
In short, it runs like this:
as §1

The target in the next test is T11, ELF5 (Homo sapiens, UniProt Q9UKW6-2 1-255).
T11 sequence: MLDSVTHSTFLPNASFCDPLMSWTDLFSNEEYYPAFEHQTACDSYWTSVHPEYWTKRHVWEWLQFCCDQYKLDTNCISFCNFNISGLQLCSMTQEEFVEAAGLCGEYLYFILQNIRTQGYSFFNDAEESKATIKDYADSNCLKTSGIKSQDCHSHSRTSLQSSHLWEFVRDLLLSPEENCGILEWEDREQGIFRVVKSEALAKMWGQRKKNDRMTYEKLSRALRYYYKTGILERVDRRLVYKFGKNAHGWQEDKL
In a few lines: as §1

The target in a further test is T12, ETV3 (Homo sapiens, UniProt P41162-2 1-143).
T12 sequence: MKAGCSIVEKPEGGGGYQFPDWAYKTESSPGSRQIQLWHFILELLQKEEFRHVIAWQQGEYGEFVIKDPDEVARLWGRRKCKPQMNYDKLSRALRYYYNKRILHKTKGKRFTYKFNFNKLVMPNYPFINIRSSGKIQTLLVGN
In a few lines:
as §1

For a further test, the target named is ETV6 (Homo sapiens, UniProt P41212 1-452). In short, it runs like this:
as §1

Sequence of ELF4 (Q99607 whole entry): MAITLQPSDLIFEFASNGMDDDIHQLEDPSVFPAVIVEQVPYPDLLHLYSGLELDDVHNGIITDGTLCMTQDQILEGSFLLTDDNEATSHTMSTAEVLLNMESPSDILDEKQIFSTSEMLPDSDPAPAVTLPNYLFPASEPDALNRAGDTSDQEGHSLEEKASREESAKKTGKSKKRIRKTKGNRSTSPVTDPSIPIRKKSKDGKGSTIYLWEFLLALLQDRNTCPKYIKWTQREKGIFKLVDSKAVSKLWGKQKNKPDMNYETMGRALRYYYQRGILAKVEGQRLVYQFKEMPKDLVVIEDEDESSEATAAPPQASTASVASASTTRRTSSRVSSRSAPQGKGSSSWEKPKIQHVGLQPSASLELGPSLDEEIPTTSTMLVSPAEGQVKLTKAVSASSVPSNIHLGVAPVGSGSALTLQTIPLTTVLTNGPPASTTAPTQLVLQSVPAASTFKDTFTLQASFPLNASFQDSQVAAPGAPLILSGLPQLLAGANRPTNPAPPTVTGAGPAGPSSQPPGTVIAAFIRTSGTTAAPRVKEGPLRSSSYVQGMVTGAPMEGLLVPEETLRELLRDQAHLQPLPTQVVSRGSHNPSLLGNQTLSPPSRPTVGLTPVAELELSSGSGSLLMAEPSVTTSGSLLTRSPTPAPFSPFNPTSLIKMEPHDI
Sequence of ETV1 (P50549 whole entry): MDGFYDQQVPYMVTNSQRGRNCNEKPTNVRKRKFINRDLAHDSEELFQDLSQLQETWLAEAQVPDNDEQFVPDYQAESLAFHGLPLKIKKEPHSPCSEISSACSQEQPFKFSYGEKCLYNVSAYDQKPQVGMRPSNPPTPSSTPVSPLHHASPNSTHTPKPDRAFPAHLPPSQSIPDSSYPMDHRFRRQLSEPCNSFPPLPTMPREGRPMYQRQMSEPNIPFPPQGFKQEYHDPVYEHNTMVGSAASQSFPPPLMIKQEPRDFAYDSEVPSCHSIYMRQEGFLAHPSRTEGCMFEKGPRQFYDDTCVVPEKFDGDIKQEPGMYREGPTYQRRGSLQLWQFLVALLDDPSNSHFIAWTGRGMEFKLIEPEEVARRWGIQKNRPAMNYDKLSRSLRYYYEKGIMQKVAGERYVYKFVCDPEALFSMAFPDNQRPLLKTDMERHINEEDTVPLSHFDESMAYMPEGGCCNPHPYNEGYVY
Sequence of ELF1 (P32519 whole entry): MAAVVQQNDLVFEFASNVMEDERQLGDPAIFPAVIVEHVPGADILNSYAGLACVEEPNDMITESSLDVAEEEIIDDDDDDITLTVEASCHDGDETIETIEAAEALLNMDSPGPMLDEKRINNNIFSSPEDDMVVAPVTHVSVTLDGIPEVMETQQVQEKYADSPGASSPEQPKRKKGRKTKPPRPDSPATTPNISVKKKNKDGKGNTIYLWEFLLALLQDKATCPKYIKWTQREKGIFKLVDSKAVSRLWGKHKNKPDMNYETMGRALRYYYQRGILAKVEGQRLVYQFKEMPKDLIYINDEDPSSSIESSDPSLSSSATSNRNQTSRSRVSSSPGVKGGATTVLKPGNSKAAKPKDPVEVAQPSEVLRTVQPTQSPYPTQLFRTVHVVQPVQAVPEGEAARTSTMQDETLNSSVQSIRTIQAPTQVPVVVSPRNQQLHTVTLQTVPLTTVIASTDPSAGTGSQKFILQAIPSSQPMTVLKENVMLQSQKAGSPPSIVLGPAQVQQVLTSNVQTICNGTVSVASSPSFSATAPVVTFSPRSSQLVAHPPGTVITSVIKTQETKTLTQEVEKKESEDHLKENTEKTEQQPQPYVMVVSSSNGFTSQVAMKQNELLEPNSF
Sequence of ETV6 (P41212 whole entry): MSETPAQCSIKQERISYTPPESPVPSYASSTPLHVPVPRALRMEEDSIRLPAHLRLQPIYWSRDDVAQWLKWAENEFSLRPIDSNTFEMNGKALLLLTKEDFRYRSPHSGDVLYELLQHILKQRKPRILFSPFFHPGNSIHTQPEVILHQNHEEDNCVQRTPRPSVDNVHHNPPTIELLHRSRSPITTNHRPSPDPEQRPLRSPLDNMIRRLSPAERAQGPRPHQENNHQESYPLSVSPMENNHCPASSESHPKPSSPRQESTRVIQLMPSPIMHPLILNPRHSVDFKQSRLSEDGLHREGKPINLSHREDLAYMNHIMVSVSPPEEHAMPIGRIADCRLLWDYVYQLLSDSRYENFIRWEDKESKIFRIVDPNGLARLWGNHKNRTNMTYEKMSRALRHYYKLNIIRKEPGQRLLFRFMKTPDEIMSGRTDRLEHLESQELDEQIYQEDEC
Sequence of ETV5 (P41161 whole entry): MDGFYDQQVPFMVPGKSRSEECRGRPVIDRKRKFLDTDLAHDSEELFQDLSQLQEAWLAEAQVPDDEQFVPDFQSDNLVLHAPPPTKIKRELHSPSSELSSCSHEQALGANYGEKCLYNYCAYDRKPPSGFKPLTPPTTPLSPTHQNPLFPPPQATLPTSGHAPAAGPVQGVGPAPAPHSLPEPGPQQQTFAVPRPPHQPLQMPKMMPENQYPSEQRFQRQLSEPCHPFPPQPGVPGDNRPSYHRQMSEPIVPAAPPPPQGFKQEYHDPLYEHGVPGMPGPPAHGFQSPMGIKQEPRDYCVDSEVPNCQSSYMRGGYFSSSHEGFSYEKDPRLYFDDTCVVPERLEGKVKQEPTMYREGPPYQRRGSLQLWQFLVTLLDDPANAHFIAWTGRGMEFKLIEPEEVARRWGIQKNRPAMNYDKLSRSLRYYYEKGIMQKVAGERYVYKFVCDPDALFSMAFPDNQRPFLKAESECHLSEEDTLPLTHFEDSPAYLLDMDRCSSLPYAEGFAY
Sequence of SPIB (Q01892 whole entry): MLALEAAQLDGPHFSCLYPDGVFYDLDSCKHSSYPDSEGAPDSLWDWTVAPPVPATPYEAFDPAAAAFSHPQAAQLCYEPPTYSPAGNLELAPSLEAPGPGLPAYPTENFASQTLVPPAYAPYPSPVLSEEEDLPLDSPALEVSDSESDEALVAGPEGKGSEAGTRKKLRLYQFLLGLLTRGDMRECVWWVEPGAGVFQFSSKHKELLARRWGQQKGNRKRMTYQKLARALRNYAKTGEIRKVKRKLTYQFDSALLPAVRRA

Turning to ACCGCA, the binding signal with FLI1 is 1.17 fold enrichment (6-mer frequency, TF over GST control); with ELK1, 1.14 fold enrichment (6-mer frequency, TF over GST control); with GABPA, 1.16 fold enrichment (6-mer frequency, TF over GST control); with ERG, 1.11 fold enrichment (6-mer frequency, TF over GST control); with ELF1 it was 1.15 fold enrichment (6-mer frequency, TF over GST control); with EHF, 1.23 fold enrichment (6-mer frequency, TF over GST control). Besides, the binding signal in the test with SPI1 was 1.2 fold enrichment (6-mer frequency, TF over GST control); with SPIB it was 1.16 fold enrichment (6-mer frequency, TF over GST control); in the test with ELK3, 1.19 fold enrichment (6-mer frequency, TF over GST control); with FEV, 1.17 fold enrichment (6-mer frequency, TF over GST control); in the test with ETV5, 1.13 fold enrichment (6-mer frequency, TF over GST control); in the test with ELF4, 1.15 fold enrichment (6-mer frequency, TF over GST control). The binding signal was 1.17 fold enrichment (6-mer frequency, TF over GST control) with ETV1; 1.11 fold enrichment (6-mer frequency, TF over GST control) with ERF; 1.12 fold enrichment (6-mer frequency, TF over GST control) with ETV3L; 1.18 fold enrichment (6-mer frequency, TF over GST control) with ETS2; 1.1 fold enrichment (6-mer frequency, TF over GST control) with ELF5; 1.09 fold enrichment (6-mer frequency, TF over GST control) with ETV3. Besides, the binding signal with ETV6 was 1.15 fold enrichment (6-mer frequency, TF over GST control).
